{
  "source": "PubChem BioAssay (NCI)",
  "note": "Values joined by “and” are separate entries in the source; they are usually repeats but may differ in a detail not shown here. Equal values may be shown once. About 83,000 compounds went through this panel and 20% of them were active in at least one assay; those are over-represented in the sample as a whole.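 Negative percent growth values reflect cell death: -40 means 40% of the cells present at the start died, and -100 means all died.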 A number with no mark means an inactive call. Active and inactive are the calls of the source. Rule for the calls: active = growth percent below 10; inactive = the rest.",
  "data": [
    {"tested_on": "MDA-MB-468 breast", "assay": "NCI-60 one-dose screen, 48 h (100 = growth as untreated, 0 = no growth, -100 = all killed)", "conditions": "10 µM unless noted", "values": [
      {"smiles": "COc1ccc2nc3c(n2c1)C(=O)C(=O)c1ccccc1-3", "growth": "-10.8% (active)"},
      {"smiles": "CC[C@]1(O)C[C@@H]2CN(Cc3c([nH]c4ccccc34)[C@@](C(=O)OC)(c3cc4c(cc3OC)N(C)[C@H]3[C@@](O)(C(=O)OC)[C@H](OC(C)=O)[C@]5(CC)[C@@H]6C[C@@H]6CN6CC[C@]43[C@@H]65)C2)C1", "growth": "8.25% (active)"},
      {"smiles": "COc1ccc(-c2cc(-c3ccc(OC)c(OC)c3)nc(SCCCC(=O)NO)n2)cc1", "growth": "-30.7% (active)"},
      {"smiles": "O=C(NC(CSSCC(NC(=O)c1ccccc1)C(=O)O)C(=O)O)c1ccccc1", "note": "(stereo not given)", "growth": "111%"},
      {"smiles": "COc1cc([C@H](C)c2ccc3ccccc3c2)cc(OC)c1OC", "growth": "47.3%"},
      {"smiles": "O=c1[nH]c2ccc(Br)cc2c2c1C(c1ccc(Cl)cc1)c1c(ncn3nc(-c4ccco4)nc13)O2", "note": "(stereo not given)", "growth": "85.9%"},
      {"smiles": "CCOC(=O)C(N)Cc1cc(I)c(O)c(I)c1", "note": "(stereo not given)", "growth": "101% and 113%"},
      {"smiles": "COc1ccc(S(=O)(=O)c2ccc(F)cc2)cc1", "growth": "105%"},
      {"smiles": "CCCCOC(=O)c1cc(O)c(O)c(O)c1", "growth": "96.5%"},
      {"smiles": "O=C(Nc1ccc(Oc2cccc(F)c2)c(Cl)c1)c1cnccn1", "growth": "0.0833% (active)"},
      {"smiles": "CCN(CC)CCCC(C)N/C(c1cccc(OC)c1)=c1\\c(=O)[nH]n(-c2c3ccccc3nc3ccccc23)c(=O)\\c1=C(/NC(C)CCCN(CC)CC)c1cccc(OC)c1", "note": "(stereo not given)", "growth": "-56.2% (active)"},
      {"smiles": "COc1ccccc1CNC(=O)C1c2ccccc2C(=O)N(CC(C)C)C1c1cccs1", "note": "(stereo not given)", "growth": "65.7%"},
      {"smiles": "COc1cc2oc(-c3cccc(NC(=O)c4cccc(Br)c4)c3)cc(=O)c2c(OC)c1OC", "growth": "66.8%"},
      {"smiles": "CS(=O)(=O)Nc1cc(-c2ccc3ncc(C#N)c(NCc4ccccc4)c3c2)cnc1Cl", "growth": "-53.9% (active)"},
      {"smiles": "Cc1nn2c(/C=C3/C(=O)Nc4cc(Cl)ccc43)c(-c3ccccc3)nc2s1", "growth": "11%"},
      {"smiles": "S=C(S)OCN1CCOCC1", "growth": "99.1%"},
      {"smiles": "COc1cc(/C=C/c2cc(/C=C/c3ccc(O)c(OC)c3)nc(N)n2)ccc1O", "growth": "-35% (active)"},
      {"smiles": "O=C(O)/C=C/C(=O)NCc1ccccc1", "growth": "101%"},
      {"smiles": "Cc1ccc(C(NC(=O)c2ccccc2)c2ccc3cccnc3c2O)cc1", "note": "(stereo not given)", "growth": "-26.6% (active)"},
      {"smiles": "c1ccc(Nc2nc3c(s2)CCc2c[nH]cc2-3)nc1", "growth": "83.6%"},
      {"smiles": "CS(=O)(=O)c1ccc(C(=O)N/N=C/c2cccc3ccccc23)cc1", "growth": "74.2%"},
      {"smiles": "O=C(NN1C(=O)CSC1c1cccc([N+](=O)[O-])c1)c1ccc(NC(=O)c2ccccn2)cc1", "note": "(stereo not given)", "growth": "98.8%"},
      {"smiles": "CCN(CC)c1ccc(C(=N)c2ccc(N(CC)CC)cc2)cc1", "growth": "-24.8% (active)"},
      {"smiles": "COC(=O)/C=C1/SC(=Nc2ccc([N+](=O)[O-])cc2)N(CCc2c[nH]c3ccc(O)cc23)C1=O", "growth": "56.8%"},
      {"smiles": "CCOC(=O)COc1ccc2c(c1)O/C(=C\\c1ccc(O)cc1)C2=O", "growth": "91.9%"},
      {"smiles": "N#Cc1ccc(N2Cc3cc(Cl)ccc3OC3=C2C(=O)N(Cc2ccccc2)C3=O)cc1", "growth": "-64.2% (active)"},
      {"smiles": "COc1cc2c(cc1OC)C(C)N(S(N)(=O)=O)CC2", "note": "(stereo not given)", "growth": "99.6%"},
      {"smiles": "CCCn1cnc2c(c1=N)C(c1ccc(Cl)cc1)c1sc3c(F)cccc3c1O2", "note": "(stereo not given)", "growth": "42.4%"},
      {"smiles": "COc1cccc2cc(N(C)c3ncnc4ccccc34)ccc12", "growth": "-7.56% (active)"},
      {"smiles": "CSc1nc2c(c(=O)[nH]1)N=C1c3ccccc3C(=O)C1C(c1ccc(F)cc1)N2", "note": "(stereo not given)", "growth": "21.7%"},
      {"smiles": "C/C=C(/C)C(=O)OC1C=C(CO)C(=O)C(OC(=O)C(C)(O)C(C)Cl)C1C(C)C", "note": "(stereo not given)", "growth": "-51.9% (active)"},
      {"smiles": "Clc1ccc(N2CCN(CCCN3CCN(c4cccc(Cl)c4)CC3)CC2)cc1", "growth": "23.5%"},
      {"smiles": "C/C(=C\\C(=N\\N=C(N)N)c1ccc(Cl)cc1)c1ccc(Cl)cc1", "growth": "-92.9% (active)"},
      {"smiles": "O=c1[nH]c2ccccc2cc1CSc1ccccc1Nc1nccc(-c2ccc(C(F)(F)F)cc2)n1", "growth": "47.6%"},
      {"smiles": "CCc1ccc(-c2ccc(=O)n(-c3ccc(S(N)(=O)=O)cc3)n2)cc1", "growth": "7.89% (active)"},
      {"smiles": "C[C@]12CC[C@@H]3c4ccc(O)cc4C[C@@H](O)[C@H]3[C@@H]1CC[C@@H]2O", "growth": "98.1%"},
      {"smiles": "COc1ccc(Nc2ncnc3c2c(SC)nn3-c2ccccc2)cc1", "growth": "69.2%"},
      {"smiles": "Cc1nn(-c2ccc(Cl)cc2)c(=O)n1CCOc1ccccc1Cl", "growth": "105%"},
      {"smiles": "CC(C)N(CCOc1cccc(-c2nc3sccn3c2-c2ccnc(S(C)(=O)=O)n2)c1)C(C)C", "growth": "-2.25% (active)"},
      {"smiles": "Nc1nc(Nc2ccccc2)c2ncn(Cc3cc4c(cc3Br)OCO4)c2n1", "growth": "14.7%"}
    ]}
  ]
}
